Experimental data taken from PubChem BioAssay (Tox21).
Values without a mark were called inactive. Results filed as inconclusive are left out. A call without a number means that no potency is given here. Active and inactive are the calls of the source. Unless noted, calls come from the whole dose curve. Square brackets hold non-standard residues; d marks the D form. Peptide text beside a SMILES is read from it. pGlu = O=C1CC[C@@H](C(=O)O)N1

Key:
[1] = Nuclear factor erythroid 2-related factor 2/antioxidant responsive element (Nrf2/ARE) small molecule agonists: qHTS cell viability counter screen in human keratinocytes (AID 1919968; active = well fitted curve in the direction sought with a large enough effect in the repeat runs; an effect the other way counts as inactive or inconclusive; note: nearly all actives have a fitted effect of over 55% in size; note: potency is the fitted concentration of half-maximal effect)
Method in brief: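 Cytotoxicity was multiplexed with the Nrf2/ARE luciferase assay in the same wells. Stably transfected HaCaT keratinocytes were treated with test compounds for 23 h at 37 C. Cell viability was then measured by CellTiter-Fluor fluorescence.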

[2] = Nuclear factor erythroid 2-related factor 2/antioxidant responsive element (Nrf2/ARE) small molecule agonists: luciferase reporter gene qHTS assay in human keratinocytes (AID 1919969); note: nearly all actives have a fitted effect of over 35% in size; note: potency is the fitted concentration of half-maximal effect
[3] = biological target: KiSS-1 receptor (Homo sapiens) (UniProt Q969F8); experiment: Human kisspeptin (KISS1R) small molecule agonists, calcium flux assay in KISS1R-HEK293 cells (AID 1920064; active = well fitted curve in the direction sought with a large enough effect in the repeat runs; an effect the other way counts as inactive or inconclusive)
Method in brief: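 Agonist activity is monitored as intracellular calcium rise in engineered HEK293 cells carrying human KISS1R. Cells are dye-loaded for 1 h at 37 C before compound addition, and fluorescence is recorded for 3 min.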

[4] = G protein-coupled receptor (GPCR) small molecule agonists, calcium flux assay: HEK293 wild type cell line counter screen (AID 1920065)
Method in brief: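 Seed cells, incubate 18 h (37 C, 5% CO2); add calcium dye, 1 h at 37 C; pin-transfer compounds, ATP control or DMSO; read fluorescence 480/540 nm each second for 3 min.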

[5] = p53 small molecule agonists, cell-based qHTS assay with human liver microsomes (AID 1963577)
Method in brief: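 Cells carrying a p53-responsive bla reporter were rested 5 h (37 C, 5% CO2) before compound transfer. Human liver microsomes plus NADPH, 0.5 mg/mL final apiece, supplied metabolism during the 16 h 37 C exposure.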

[6] = p53 small molecule agonists, cell-based qHTS assay with rat liver microsomes (AID 1963578)
Method in brief: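 Fluorescence from a beta-lactamase reporter under a p53 response element was measured after cells had been incubated 16 h at 37 C with test compound and rat liver microsomes plus NADPH (0.5 mg/mL final each).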

[7] = p53 small molecule agonists, cell-based qHTS assay with human liver microsomes: qHTS cell viability counter screen (AID 1963579); note: nearly all actives have a fitted effect of over 45% in size; note: potency is the fitted concentration of half-maximal effect
Method in brief: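 Seed p53RE-bla cells at 4,000 per well; incubate 5 h at 37 C; add compound, human liver microsomes and NADPH; incubate 16 h at 37 C; add CellTiter-Glo; after 30 min at room temperature, read luminescence.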

[8] = p53 small molecule agonists, cell-based qHTS assay with rat liver microsomes: qHTS cell viability counter screen (AID 1963580); note: nearly all actives have a fitted effect of over 45% in size
Method in brief: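 Counter screen for cytotoxicity under metabolic activation: rat liver microsomes and NADPH, 0.5 mg/mL final each, added with compounds to p53RE-bla HCT-116 cells; 16 h at 37 C, then ATP luminescence read.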

[9] = biological target: Muscarinic acetylcholine receptor M1 (Homo sapiens) (UniProt P11229); experiment: Cholinergic receptor muscarinic 1 (CHRM1) small molecule antagonists, cell-based qHTS assay (AID 1963588); note: nearly all actives have a fitted effect of over 40% in size
Method in brief: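 Compounds were tested at 15 concentrations in three independent runs. Dye-loaded CHRM1-CHO cells were exposed 5 min at room temperature before stimulation by acetylcholine added at 50nM. Intracellular calcium was read kinetically on FDSS for 3 min.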

[10] = biological target: Beta-2 adrenergic receptor (Homo sapiens) (UniProt P07550); experiment: Adrenergic beta2 receptor (ADRB2) small molecule antagonists, cell-based qHTS assay (AID 1963592); note: nearly all actives have a fitted effect of over 50% in size; note: potency is the fitted concentration of half-maximal effect
Method in brief: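 Assay format: CHO-ADRB2 cells, 18-20hr seeding at 37C/5% CO2, then compound plus 1nM isoproterenol agonist mix for 0.5hr RT. Homogeneous time-resolved fluorescence cAMP detection after 1hr, expressed as 665/615 nm ratio.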

[11] = biological target: Beta-2 adrenergic receptor (Homo sapiens) (UniProt P07550); experiment: Adrenergic beta2 receptor (ADRB2) small molecule agonists, cell-based qHTS assay (AID 1963593);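 note: CHO cells stably overexpressing human ADRB2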
Method in brief: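 CHO cells stably over-expressing ADRB2 were plated overnight at 37C, then dosed with compounds plus a stimulation mix containing 100uM IBMX and 25uM Ro-20-1724 for 0.5hr at room temperature. cAMP was measured by HTRF competition, 1hr.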

[12] = biological target: D(2) dopamine receptor (Homo sapiens) (UniProt P14416); experiment: Dopamine D2 receptor (DRD2) small molecule agonists, cell-based qHTS assay (AID 1963594); note: nearly all actives have a fitted effect of over 35% in size
Method in brief: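 HEK293 cells stably expressing DRD2 were cultured 24 h at 37 C, then given Ro20-1724 (0.1 mM final) and compounds for 10 min at room temperature. NKH477 (200nM) was then added for 30 min. cAMP was read by HTRF.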

[13] = biological target: D(2) dopamine receptor (Homo sapiens) (UniProt P14416); experiment: Dopamine D2 receptor (DRD2) small molecule antagonists, cell-based qHTS assay (AID 1963595; active = well fitted inhibition curve with a large enough effect in the signal ratio in the repeat runs, with a control signal flat; the % refers to the signal ratio; note: potency is the fitted concentration of half-maximal effect)
Method in brief: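 Stable D2 receptor HEK293 line, 24 h after seeding. Compound preincubated 10 min, then quinpirole (12 nM) with forskolin analogue NKH477 (200 nM), 30 min, room temperature. Detection by time-resolved FRET of cAMP.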

[14] = p53 small molecule agonists, cell-based qHTS assay: qHTS cell viability counter screen (AID 1963581); note: nearly all actives have a fitted effect of over 45% in size
Method in brief: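 Viability was counter-screened in parallel with the p53 agonist reporter by measuring intracellular ATP luminescence in the same HCT-116 p53RE-bla wells after 16 h compound treatment at 37 C.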

[15] = p53 small molecule agonists, cell-based qHTS assay (AID 1963582; active = well fitted activation curve with a large enough effect in the signal ratio in the repeat runs, not every such curve was filed as active; the % refers to the signal ratio)
Method in brief: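 Cells carrying a p53-responsive bla reporter are treated with test compounds for 16 h at 37 C; beta-lactamase activity is then detected with LiveBLAzer B/G FRET substrate after 2 h at room temperature.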

[16] = biological target: 5-hydroxytryptamine receptor 2A (Homo sapiens) (UniProt P28223); experiment: 5-hydroxytryptamine receptor 2A (HTR2A) small molecule antagonists, cell-based qHTS assay (AID 1963586); note: nearly all actives have a fitted effect of over 45% in size; note: potency is the fitted concentration of half-maximal effect
Method in brief: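 CHO cells stably expressing human HTR2A were plated for 18 h at 37 C, then loaded with calcium dye for 1 h. Compounds were preincubated 5 min at room temperature before DOI (4 nM solution) was added. Kinetic fluorescence was read for 3 min.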

[17] = biological target: Muscarinic acetylcholine receptor M1 (Homo sapiens) (UniProt P11229); experiment: Cholinergic receptor muscarinic 1 (CHRM1) small molecule agonists, cell-based qHTS assay (AID 1963589); note: nearly all actives have a fitted effect of over 35% in size
Method in brief: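 Cells were plated and incubated 18 h at 37 C/5% CO2, loaded with calcium dye for 1 h at 37 C, then treated with compounds in DMSO. Fluorescence was recorded kinetically at 1 sec intervals.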

[18] = cAMP Responsive Elements (CRE) small molecule agonists, cell-based qHTS assay (AID 1963590)
Method in brief: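 Cells carrying a CRE-driven beta-lactamase reporter (HEK 293T) are seeded, incubated overnight (18 h), and treated with test compounds for 3 h at 37 C; reporter activity is then detected with a FRET substrate after 2 h at room temperature.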

[19] = cAMP Responsive Elements (CRE) small molecule antagonists, cell-based qHTS assay (AID 1963591; active = well fitted inhibition curve with a large enough effect in the signal ratio in the repeat runs, not every such curve was filed as active; the % refers to the signal ratio)
Method in brief: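 Cells (CRE-bla HEK 293T, DMEM with 10% dialyzed FBS and 25 mM HEPES) are seeded and incubated 18 h. Compounds are added with NKH477 agonist at 0.25 uM final for 3 h, then FRET substrate for 2 h.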

[20] = biological target: 5-hydroxytryptamine receptor 2A (Homo sapiens) (UniProt P28223); experiment: 5-hydroxytryptamine receptor 2A (HTR2A) small molecule agonists, cell-based qHTS assay (AID 1963587); note: potency is the fitted concentration of half-maximal effect; nearly all actives have a fitted effect of over 30% in size
Method in brief: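 HTR2A-CHO cells, plated 18 h at 37 C/5% CO2, dye-loaded 1 h at 37 C; compounds in DMSO added by pin tool (agonist mode). Intracellular calcium flux read as kinetic fluorescence on FDSS over 2 min at 1 s intervals.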

5-hydroxytryptamine receptor 2A (Homo sapiens), sequence (P28223 whole entry, looked up): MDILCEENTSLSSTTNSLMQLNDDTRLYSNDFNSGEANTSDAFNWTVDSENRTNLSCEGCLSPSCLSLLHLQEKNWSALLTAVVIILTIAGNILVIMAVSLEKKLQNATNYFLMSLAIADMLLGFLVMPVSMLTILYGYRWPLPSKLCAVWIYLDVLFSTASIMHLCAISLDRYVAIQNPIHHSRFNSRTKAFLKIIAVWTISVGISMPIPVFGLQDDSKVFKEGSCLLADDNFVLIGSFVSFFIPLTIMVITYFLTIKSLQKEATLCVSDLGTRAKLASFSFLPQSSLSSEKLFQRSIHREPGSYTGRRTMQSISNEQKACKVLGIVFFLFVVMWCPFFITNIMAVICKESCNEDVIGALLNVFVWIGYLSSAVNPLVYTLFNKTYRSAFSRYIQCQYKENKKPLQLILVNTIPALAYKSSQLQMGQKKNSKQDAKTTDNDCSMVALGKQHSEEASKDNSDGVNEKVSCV
KiSS-1 receptor (Homo sapiens), sequence (Q969F8 whole entry, looked up): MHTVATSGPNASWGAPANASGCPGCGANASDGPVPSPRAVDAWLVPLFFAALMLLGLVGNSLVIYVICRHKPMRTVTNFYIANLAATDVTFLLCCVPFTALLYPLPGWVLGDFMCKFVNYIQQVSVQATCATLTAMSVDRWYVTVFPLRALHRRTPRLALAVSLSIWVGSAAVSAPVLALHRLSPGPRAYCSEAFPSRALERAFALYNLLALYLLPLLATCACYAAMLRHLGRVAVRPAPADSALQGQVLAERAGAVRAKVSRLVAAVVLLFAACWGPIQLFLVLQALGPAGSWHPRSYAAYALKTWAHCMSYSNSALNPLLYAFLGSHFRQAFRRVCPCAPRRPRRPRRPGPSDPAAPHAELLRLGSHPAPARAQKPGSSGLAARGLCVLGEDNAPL
Beta-2 adrenergic receptor (Homo sapiens), sequence (P07550 whole entry, looked up): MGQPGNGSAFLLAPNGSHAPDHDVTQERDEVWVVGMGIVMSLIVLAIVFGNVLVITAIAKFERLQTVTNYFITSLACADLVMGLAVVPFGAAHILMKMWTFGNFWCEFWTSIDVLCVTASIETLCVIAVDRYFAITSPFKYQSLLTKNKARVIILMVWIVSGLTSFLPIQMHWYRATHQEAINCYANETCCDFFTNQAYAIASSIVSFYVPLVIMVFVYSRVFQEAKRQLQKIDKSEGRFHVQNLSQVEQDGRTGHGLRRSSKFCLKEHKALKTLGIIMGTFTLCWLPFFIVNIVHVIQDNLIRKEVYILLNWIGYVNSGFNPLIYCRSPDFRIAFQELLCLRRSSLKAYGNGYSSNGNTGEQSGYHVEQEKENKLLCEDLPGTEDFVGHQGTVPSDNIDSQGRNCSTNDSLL
D(2) dopamine receptor (Homo sapiens), sequence (P14416 whole entry, looked up): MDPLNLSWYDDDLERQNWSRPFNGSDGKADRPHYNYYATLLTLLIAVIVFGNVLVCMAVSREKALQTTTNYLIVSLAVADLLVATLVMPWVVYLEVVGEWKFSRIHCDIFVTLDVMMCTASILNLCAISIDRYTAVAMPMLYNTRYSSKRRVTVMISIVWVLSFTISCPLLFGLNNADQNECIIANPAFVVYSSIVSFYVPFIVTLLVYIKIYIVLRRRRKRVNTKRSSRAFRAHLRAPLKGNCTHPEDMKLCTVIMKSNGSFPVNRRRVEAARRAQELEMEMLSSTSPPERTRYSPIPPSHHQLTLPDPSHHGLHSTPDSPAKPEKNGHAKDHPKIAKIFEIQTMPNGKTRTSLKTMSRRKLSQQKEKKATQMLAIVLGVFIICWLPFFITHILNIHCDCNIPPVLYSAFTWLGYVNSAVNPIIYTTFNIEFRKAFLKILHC
Muscarinic acetylcholine receptor M1 (Homo sapiens), sequence (P11229 whole entry, looked up): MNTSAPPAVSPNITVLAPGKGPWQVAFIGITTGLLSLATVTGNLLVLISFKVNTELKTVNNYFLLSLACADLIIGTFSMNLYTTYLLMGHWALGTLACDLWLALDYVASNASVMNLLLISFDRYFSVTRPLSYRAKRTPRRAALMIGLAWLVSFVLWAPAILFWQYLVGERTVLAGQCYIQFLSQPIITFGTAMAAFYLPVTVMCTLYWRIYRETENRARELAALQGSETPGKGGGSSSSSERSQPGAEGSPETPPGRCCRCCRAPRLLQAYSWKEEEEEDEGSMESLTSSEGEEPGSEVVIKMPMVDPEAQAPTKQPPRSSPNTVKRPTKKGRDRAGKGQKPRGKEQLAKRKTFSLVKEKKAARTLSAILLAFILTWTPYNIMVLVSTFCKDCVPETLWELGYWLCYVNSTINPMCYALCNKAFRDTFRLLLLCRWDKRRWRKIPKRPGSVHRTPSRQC

Structure (SMILES)	Potency [1]	Potency [2]	Potency [3]	Potency [4]	Potency [5]	Potency [6]	Potency [7]	Potency [8]	Potency [9]	Potency [10]	Potency [11]	Potency [12]	Potency [13]	Potency [14]	Potency [15]	Potency [16]	Potency [17]	Potency [18]	Potency [19]	Potency [20]
CCCCCCOC(=O)NC(=N)c1ccc(NCc2nc3cc(C(=O)N(CCC(=O)OCC)c4ccccn4)ccc3n2C)cc1	inactive	inactive	inactive	inactive	inactive	inactive	inactive	inactive	inactive	inactive	inactive	inactive	inactive	–	–	–	–	–	–	–
CCCc1ncc(C[n+]2ccccc2C)c(N)n1	inactive	inactive	inactive	inactive	inactive	inactive	inactive	inactive	inactive	inactive	–	inactive	–	inactive	inactive	inactive	inactive	inactive	–	–
O=C1C=CC(=O)N1c1cccc(N2C(=O)C=CC2=O)c1	54.5 µM (active)	4.86 µM (active)	inactive	inactive	inactive	inactive	40.8 µM (active)	–	inactive	–	–	–	–	–	inactive	–	inactive	–	–	–
CCNC(=O)[C@@H]1CCCN1C(=O)[C@H](CCCN=C(N)N)NC(=O)[C@H](CC(C)C)NC(=O)CNC(=O)[C@H](Cc1ccc(O)cc1)NC(=O)[C@H](CO)NC(=O)[C@H](Cc1c[nH]c2ccccc12)NC(=O)[C@H](Cc1cnc[nH]1)NC(=O)[C@@H]1CCC(=O)N1 ([pGlu]HWSYGLRP-NHEt)	inactive	inactive	inactive	inactive	inactive	inactive	inactive	inactive	–	inactive	–	inactive	inactive	inactive	inactive	–	–	inactive	inactive	–
CCCCCCCCCOC(=O)CCCCC(=O)OCCCCCCC	inactive	inactive	inactive	inactive	inactive	inactive	inactive	inactive	inactive	15.4 µM (active)	inactive	inactive	inactive	inactive	inactive	inactive	–	inactive	inactive	–
Cc1cc(C)c(/C=C2\C(=O)Nc3ccccc32)[nH]1	inactive	inactive	inactive	inactive	inactive	inactive	inactive	inactive	inactive	–	–	inactive	inactive	inactive	inactive	inactive	inactive	–	–	21.3 µM (active)
CC(Cc1cccc(C(F)(F)F)c1)NCCOC(=O)c1ccccc1 (stereo not drawn)	inactive	inactive	inactive	inactive	inactive	inactive	inactive	inactive	–	29.8 µM (active)	–	inactive	inactive	–	inactive	20.5 µM (active)	inactive	–	–	–
O=C(O)CCc1nc(-c2ccccc2)c(-c2ccccc2)o1	inactive	inactive	–	inactive	–	–	–	–	–	inactive	inactive	inactive	inactive	–	–	–	–	–	–	–
Fc1ccc(C(c2ccc(F)cc2)N2CCN(C/C=C/c3ccccc3)CC2)cc1	16.8 µM (active)	inactive	–	inactive	–	–	inactive	inactive	–	inactive	–	inactive	16.8 µM (active)	inactive	–	–	–	–	–	–
